Compound activity (PubChem BioAssay)
VP16 counter: VP16 counterscreen qHTS for inhibitors of ROR gamma transcriptional activity. Drosophila S2 Gal4-VP16 UAS-luciferase, luminescence, 20 h. Potency, µM (highest dose often 53.6 µM), inactives show at the top dose activity, negative = inhibition, actives largely listed as inhibitors. AID 2546, 2010. 3.5% of 310,000 active;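 also: Gal4-VP16 expression switched on by copper sulfate through the metallothionein promoter; % is scaled to controls: 0 for no effect and ±100 for the full control effect; nearly all actives have a fitted effect of over 50% in size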
HepG2 tox: qHTS for Inhibitors of TGF-b: Cytotox Counterscreen; HepG2 CAGA-GFP viability, ATP luminescence, 18 h; Potency, µM (highest dose often 46.1 µM), without a hit: top-dose activity change, negative = cytotoxicity, hits mostly cytotoxic; 0.76% of 410,000 active; AID 588856, 2011
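CellTiter-Glo luminescence gave cytotoxicity after 18 hours at 37 degrees C. The cells were HepG2 CAGA-GFP in 1% FBS DMEM, stimulated with 500 pg/mL TGF-beta after compound addition. %Activity was normalised to no-cell wells (complete cell-killing) and DMSO (no toxicity), and curves were fitted and classified.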
RORgamma inh: qHTS for inhibitors of ROR gamma transcriptional activity | Potency, µM (series often up to 53.6 µM), without a hit: at the highest dose activity change, negative = inhibition, most hits filed as inhibitors | AID 2551, 2010 | 5.4% of 310,000 active | Nuclear receptor ROR-gamma (Mus musculus), P51450 | Drosophila S2 Gal4-RORgamma UAS-luciferase reporter, 20 h; also: % is scaled to controls: 0 for no effect and ±100 for the full control effect; nearly all actives have a fitted effect of over 60% in size
Target sequence (P51450 whole entry, looked up, the tested form may be a part): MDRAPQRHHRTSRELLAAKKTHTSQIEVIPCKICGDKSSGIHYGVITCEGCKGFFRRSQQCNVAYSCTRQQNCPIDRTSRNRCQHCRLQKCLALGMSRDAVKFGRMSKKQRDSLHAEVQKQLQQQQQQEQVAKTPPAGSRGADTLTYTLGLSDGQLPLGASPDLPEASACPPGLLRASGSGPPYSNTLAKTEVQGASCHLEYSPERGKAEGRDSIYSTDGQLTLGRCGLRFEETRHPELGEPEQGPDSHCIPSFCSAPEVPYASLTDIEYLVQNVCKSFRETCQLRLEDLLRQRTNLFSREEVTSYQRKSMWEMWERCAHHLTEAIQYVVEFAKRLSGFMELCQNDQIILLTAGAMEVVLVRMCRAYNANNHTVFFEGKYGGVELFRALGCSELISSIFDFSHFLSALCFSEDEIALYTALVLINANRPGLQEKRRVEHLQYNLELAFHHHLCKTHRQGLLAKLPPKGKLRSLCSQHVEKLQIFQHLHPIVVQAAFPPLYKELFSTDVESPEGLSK
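Drosophila S2 cells stably expressing Gal4-DBD/mouse RORγ fusion under metallothionein promoter plus UAS-luciferase; compound 1 h, then 700 uM CuSO4 induction for 20 h at ambient temperature; inhibition read as reduced luminescence.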
TGFb SMAD3 inh: qHTS for Inhibitors of TGF-b; HepG2 CAGA-GFP TGF-b/SMAD3 reporter, GFP fluorescence, 18 h; TGF-beta stimulated, 500 pg/mL final; Potency, µM (highest dose often 46.1 µM), for the others: top-dose activity, negative = inhibition, hits mostly inhibitors; 1.2% of 410,000 active; also: % is scaled to controls: 0 for no effect and ±100 for the full control effect; nearly all actives have a fitted effect of over 65% in size
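TGF-beta reporter screen: HEPG2 CAGA-GFP, 1% FBS, 500 pg/mL TGF-beta final, 18 h; per-cell GFP summed per well; curves fitted and categorized by class.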
ATXN2 expr inh: Primary qHTS for Inhibitors of ATXN expression. Potency, µM (top dose mostly 57 µM), inactives show at the highest dose activity change, negative = inhibition, actives largely listed as inhibitors. HEK-293 ATXN2-luciferase reporter, luminescence, 24 h. 0.72% of 360,000 active; also: % is scaled to controls: 0 for no effect and ±100 for the full control effect; nearly all actives have a fitted effect of over 55% in size
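qHTS (up to 57 uM final) was run with 24 h compound exposure of reporter cells at 37 °C. Each well was multiplexed: SteadyGlo luminescence measured ATXN2-luciferase expression after a fluorogenic Gly-Phe-AFC viability readout (25 uM final).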
ATXN viability: Viability Counterscreen for Primary qHTS for Inhibitors of ATXN expression. S2 cells (HEK-293 line with an ATXN2-luciferase reporter) viability, CellTiter-Fluor protease fluorescence, 24 h. 0.49% of 400,000 active. AID 651635, 2014. Potency, µM (series often up to 56.7 µM), usual class: cytotoxic; also: nearly all actives have a fitted effect of over 40% in size
An asterisk follows results filed as active; i = inactive; u = inconclusive; x = no result shown; [ ] = remark or other dose. The list is not random: actives were taken first. Their share in the collection is about 6.3%. Calls follow the shape of the dose curve; as a rule, active = well fitted curve in the direction sought with a large enough effect; inconclusive = small, poorly fitted or top-dose-only effect, or another doubt; inactive = no such curve, though single readings can be large; an effect the other way counts as inactive or inconclusive. Potency is read from the fitted curve at half-maximal effect.

SMILES	VP16 counter	HepG2 tox	RORgamma inh	TGFb SMAD3 inh	ATXN2 expr inh	ATXN viability
O=[N+]([O-])c1ccc2c(c1)S(=O)(=O)C=C2	u	x	0.63µM*	x	x	x
COc1cccc(/C(O)=C/c2nc3ccc(C(=O)NCCc4ccc(Cl)cc4)cc3[nH]c2=O)c1	14µM*	2%	u	-9%	u	u
Cc1ccc(-n2cc(CNCCCn3ccnc3C)c(-c3ccc(F)cc3)n2)cc1	-17%	13µM*	u	u	-22%	u
Cn1nnnc1SCCCNCc1cccc(OCc2ccccc2Cl)c1	x	-81%	x	10µM*	u	u
Cc1ccc(C)c(-n2cc(CNCCCn3cccn3)c(-c3ccccc3)n2)c1	-7%	-50%	10µM*	-28%	u	u
O=C1/C(=C\c2ccc(O)c(O)c2)Oc2c1ccc(O[C@@H]1O[C@H](CO)[C@@H](O)[C@H](O)[C@H]1O)c2O	-13%	-9%	-14%	-6%	x	x
CC(C)(C)c1ccc(C(=O)N2CCC3(CC2)CC3C(=O)NCCc2ccccn2)cc1 (configuration not stated)	x	x	x	x	x	i
CC(=O)/C(=N/Nc1ccccc1)Sc1nnc(C(O)c2ccccc2)n1-c1ccccc1 (configuration not stated)	-4%	1%	-5%	-32%	x	u
CCCCn1c(-c2sccc2C)n[nH]c1=S	11µM*	-5%	5µM*	-1%	0%	i
FC(F)Oc1ccc(/C=N/n2c(Cc3ccc(Br)cc3)n[nH]c2=S)cc1	u	-112%	8.9µM*	u	-14%	i
COc1cccc(/C=N/NC(=S)NCCc2ccccc2)c1OC	u	-12%	11µM*	0%	2%	i
CCOC(=O)CNC(c1ccccc1)c1cc(Br)ccc1NC(=O)OCC (configuration not stated)	0%	3%	9%	-12%	-1%	i
C/C(=N\Nc1cccc(C(=O)O)c1)c1ccc(Cl)s1	-11%	5%	u	1%	13%	i
Cc1cn([C@H]2C[C@H](O)[C@@H](CNC(=O)CNC(=O)CN)O2)c(=O)[nH]c1=O	x	6%	x	1%	10%	i
NC(=S)N/N=C\c1c2ccccc2cc2ccccc12	u	-53%	-146%	-12%	u	u
O=C(N/N=C/c1cn(-c2ccccc2)nc1-c1cccs1)c1ccccc1F	6.3µM*	-29%	5µM*	u	-8%	u
CC(NC(=O)CN(C)Cc1nc2ccccc2c(=O)[nH]1)c1ccccc1 (configuration not stated)	-5%	-16%	5%	-5%	4%	i
COc1ccc2nc(-c3ccccc3)[nH]c2c1	u	-47%	14%	9%	25%	i
COC(=O)Cc1ccc(NC(=S)N2CCN(c3cc(Cl)ccc3C)CC2)cc1	u	-2%	13µM*	u	u	i
Cc1ccc(C)c(NC(=O)CSc2ncc3c(n2)-c2cc(Cl)ccc2N(Cc2ccccc2F)S3(=O)=O)c1	x	-17%	x	-16%	-3%	i
CCOc1ccccc1NC(=O)c1nnn(CC(=O)Nc2ccc(OC)c(OC)c2)c1N	x	-15%	x	-3%	x	x
CCOC(=O)c1[nH]cnc1C(=O)Nc1ccc(Cl)cc1	-20%	-14%	u	-1%	-33%	u
COc1ccccc1CN1CCC(CNC(=O)c2cnn(-c3ccc(Cl)cc3)c2C2CCN(C(=O)OC(C)(C)C)CC2)CC1	x	-108%	x	10µM*	x	x
CC(C)(C)C(=O)Nc1ccc(Sc2ccc([N+](=O)[O-])cc2)cc1	u	-11%	u	u	u	u
Cc1nc(-c2ccc(Cl)cc2)oc1COC(C)(C)C(=O)O	5%	x	3%	x	5%	i
SMILES	VP16 counter	HepG2 tox	RORgamma inh	TGFb SMAD3 inh	ATXN2 expr inh	ATXN viability
Cc1ccccc1OCCn1c(C)nc2ccccc21	7.9µM*	-10%	1%[1.91 µM]	-22%	-29%	i
CCOC(=O)c1c(NC(=S)NCCc2ccccc2)sc2c1CC(C(C)C)OC2 (configuration not stated)	1.3µM*	-13%	2.5µM*	1%	-15%	i
COc1ccc(C2C=C3CNS(=O)(=O)C3CC2OC(=O)c2cccs2)cc1 (configuration not stated)	-4%	-11%	10%	u	x	x
C/C(=N\NC(=O)COc1ccc(C#N)cc1)c1ccccc1OC(F)F	16µM*	5%	11µM*	-3%	-23%	i
CC(C)Cn1c(/C=C/c2ccco2)nc2ccccc21	u	-28%	11µM*	-24%	49%	i
O=C(CNC(=O)c1nc[nH]c1C(=O)NCc1ccccc1)OCc1ccccc1	u	1%	11µM*	5%	1%	i
COc1ccc(/C=C/C(=O)ONC2=NCCCCC2)cc1OC	-24%	-39%	11µM*	-19%	-33%	i
CCCCNC(=O)C1c2ccccc2OCC(=O)N1CCc1c[nH]c2ccccc12 (configuration not stated)	x	x	x	x	10%	i
CN(C(=O)CSc1n[nH]c(-c2cccs2)n1)C1CCS(=O)(=O)C1 (configuration not stated)	x	11µM*	x	7%	3%	i
